This note sets out measurements from article PMC4336329 (PLoS ONE, 2015).

In all, about 310,000 compounds went through this assay and about 14,000 (4.5%) showed an effect of 50% or more. Effects have a minus sign here. The sample holds strong results, similar compounds and a random draw of the others, so the mix is not that of the screen.
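Note: peak tail current of the secondary pulse compared with the same well before compound.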

human ether-à-go-go-related gene (hERG) potassium channel, sequence (Q12809 whole entry, looked up): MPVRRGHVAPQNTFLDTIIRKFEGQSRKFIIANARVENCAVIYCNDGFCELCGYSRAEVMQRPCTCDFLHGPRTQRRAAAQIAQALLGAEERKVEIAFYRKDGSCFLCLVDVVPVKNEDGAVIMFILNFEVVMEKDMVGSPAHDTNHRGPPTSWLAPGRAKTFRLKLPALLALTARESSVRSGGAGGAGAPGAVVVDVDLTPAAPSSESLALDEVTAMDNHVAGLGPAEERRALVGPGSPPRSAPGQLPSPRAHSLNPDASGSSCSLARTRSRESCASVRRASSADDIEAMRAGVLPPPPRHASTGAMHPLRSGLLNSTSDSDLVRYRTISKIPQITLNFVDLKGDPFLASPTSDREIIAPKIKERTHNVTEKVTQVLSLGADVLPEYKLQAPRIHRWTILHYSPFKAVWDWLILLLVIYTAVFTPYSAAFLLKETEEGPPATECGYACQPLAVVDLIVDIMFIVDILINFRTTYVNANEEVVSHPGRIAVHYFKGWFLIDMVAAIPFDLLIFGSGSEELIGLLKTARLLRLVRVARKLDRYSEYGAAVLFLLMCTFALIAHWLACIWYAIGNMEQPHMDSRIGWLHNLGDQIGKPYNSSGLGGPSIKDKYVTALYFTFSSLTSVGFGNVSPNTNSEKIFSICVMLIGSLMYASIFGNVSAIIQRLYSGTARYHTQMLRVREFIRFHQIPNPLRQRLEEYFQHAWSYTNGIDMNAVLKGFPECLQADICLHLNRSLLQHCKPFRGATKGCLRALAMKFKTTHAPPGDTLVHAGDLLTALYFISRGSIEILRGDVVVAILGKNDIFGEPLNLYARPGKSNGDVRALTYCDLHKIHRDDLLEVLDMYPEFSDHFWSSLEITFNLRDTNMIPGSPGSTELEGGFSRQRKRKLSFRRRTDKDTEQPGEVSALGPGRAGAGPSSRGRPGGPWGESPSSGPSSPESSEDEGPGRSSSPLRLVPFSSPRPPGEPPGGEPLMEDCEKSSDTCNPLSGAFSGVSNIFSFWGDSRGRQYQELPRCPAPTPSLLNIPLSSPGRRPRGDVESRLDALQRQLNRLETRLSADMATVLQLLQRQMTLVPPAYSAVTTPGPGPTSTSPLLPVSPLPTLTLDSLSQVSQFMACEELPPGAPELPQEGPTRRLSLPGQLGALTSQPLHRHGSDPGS

The test has as its target human ether-à-go-go-related gene (hERG) potassium channel (human, UniProt Q12809). Nature of the test: primary screen, population patch clamp on CHO cells stably expressing hERG; higher = less effect of the substance.
Consider `Cc1ccc(NC(=O)CSCC(=O)N2CCN(c3cccc(C(F)(F)F)c3)CC2)cc1`, for which the “hERG current change (%, negative = inhibition) at 10uM” value was determined as -13%.
In the case of `COc1cc(C(C)=O)ccc1OCC(=O)Nc1ccc2nc(C)sc2c1`, the “hERG current change (%, negative = inhibition) at 10uM” value is recorded as 13.4%.
Then `COc1ccc(/C=N/NC(=O)c2ccccc2)cc1CN1CCN(c2ccc(F)cc2)CC1`, with -74.5%.
Then `O=C(c1ccc(F)cc1)c1cn(Cc2ccc(F)cc2)c2cc3c(cc2c1=O)OCCO3`, with -71.1%.
The result for `O=C1c2oc3ccccc3c(=O)c2C(c2cccc(Br)c2)N1Cc1ccco1` (stereo not shown) reads -8.64%.
For the compound `CC(C)S(=O)(=O)C1=NSC2=NC(=O)/C(=C\c3ccc(OC(=O)c4ccco4)cc3)C(=N)N21`, the “hERG current change (%, negative = inhibition) at 10uM” value is reported as 12.8%.
Then `Cc1ccc(Nc2nc(N)c([N+](=O)[O-])c(N3CCOCC3)n2)cc1C`, with -13.9%; and `COc1ccc(-c2nnc3sc(C4CCCCC4)nn23)cc1OC`, with -51.1%; and `Cc1cccc(C)c1NC(=O)CN(C)C(=O)CCc1nc2sc3c(c2c(=O)[nH]1)CCCC3`, with 5.53%.
Then `CCOC(=O)[C@H]1[C@H]2COc3ccc(OC)cc3[C@@H]2N2C(=O)CN(Cc3ccc(F)cc3)C(=O)[C@@]12C`, with -26.5%; and `Cc1ccccc1OCCNc1cc(N2CCCCC2)ccc1[N+](=O)[O-]`, with -17.2%.
Then `CC(C)C(=O)N1CCN(CCN=CC2=C(O)CC(c3ccco3)CC2=O)CC1` (stereo not shown), with 0.717%; and `Cc1oc(-c2cc3c(cc2Cl)OCO3)nc1CN1CCCC(C(=O)N2CCOCC2)C1` (stereo not shown), with -24.7%.
With `FC(F)(F)c1cc(Sc2ccccc2)nc(-c2ccccn2)n1`, the “hERG current change (%, negative = inhibition) at 10uM” value was -19.3%.
Then `CC1(C)N=C(/C=N/O)CN1O`, with 11.7%; and `COc1ccc(C)cc1NC(=O)CCCN1C(=O)C(c2ccccc2)Oc2cccnc21` (stereo not shown), with 2.21%.
The result for `CCN(CC)CCCN(Cc1cc2cc3c(cc2[nH]c1=O)OCCO3)C(=O)Nc1ccccc1` reads -41.7%; that for `Cc1ccccc1C(=O)Nc1cccc(C(=O)N/N=C/c2cc(Cl)cc([N+](=O)[O-])c2O)c1`, 7.34%; that for `CC(Cc1cccs1)NC(=O)Nc1ccccc1` (stereo not shown), 0.115%.
Then `O=S(=O)(Nc1ccc(-c2nnc(SCc3ccc(Cl)cc3)o2)cc1)c1ccccc1`, with 17.8%.
In the case of `N#C/C=C(/N)c1ccc(Br)cc1`, the “hERG current change (%, negative = inhibition) at 10uM” value is 7.26%.
Then `O=c1c2ccccc2nc(/C=C/c2ccc3c(c2)OCO3)n1-c1cccc(O)c1`, with -7.38%; and `CCOC(=O)c1c(NC(=O)CSc2ncccn2)sc2c1CC(C)(C)NC2(C)C`, with -55.9%; and `OCC1(CCOc2ccccc2)CCN(Cc2ccncc2)CC1`, with -41.5%.
Then `COC(=O)c1ccc(OC)c(CSc2nnc(COc3ccccc3)o2)c1`, with -17.7%; and `CCN(CC)c1ccc(-n2c(C)cc(C=O)c2C)cc1`, with 6.33%; and `CCCn1nc(NC(=O)CC(C)C)c2cc3ccccc3nc21`, with 12%.
The result for `CCCC(=O)Nc1cccc(-c2cn3ccsc3n2)c1` reads -47.5%; that for `CCC(=O)Nc1cc(-c2cc3ccccc3oc2=O)ccc1OC`, -29.6%.
Take `CN1C[C@@H]2C[C@@H](c3ccc(C#CC(C)(C)O)s3)N3CCC[C@@]23C1=O`: the “hERG current change (%, negative = inhibition) at 10uM” value is listed as 9.88%.
Then `COC(C(=O)N/N=C(\C)CC(=O)Nc1ccc(N(C)C)cc1)c1ccccc1` (stereo not shown), with 15.3%.
As for `C/C(=N\Nc1cc(N2CCOCC2)nc(C)n1)c1ccc(F)cc1`, the “hERG current change (%, negative = inhibition) at 10uM” value is listed as -12%.
The result for `CCOc1cccc(C(=O)Nc2ccccc2N2CCN(C(=O)C(C)C)CC2)c1` reads -70%.
The result for `Clc1ccc(CSc2nnc3c(n2)[nH]c2ccccc23)cc1` reads -1.62%; that for `Cc1occc1C(=O)NNC1=CC(=O)CC(C)(C)C1`, 13.3%.
Then `C=CCN1C(=O)c2ccc(C(=O)OCC(=O)N3CCN(c4ccccc4)CC3)cc2C1=O`, with 7.02%; and `CCn1c(SCC(=O)Nc2ccc(OC)cc2OC)nc2nc3c(cc2c1=O)COC(C)(C)C3`, with -2.49%; and `CCC(C)NCCCCOc1ccc(Cl)cc1C.O=C(O)C(=O)O` (stereo not shown), with -58.6%.
In the case of `CN(C)Cc1c(O)ccc2occ(C(O)c3ccccc3)c12` (stereo not shown), the “hERG current change (%, negative = inhibition) at 10uM” value is -2.08%.
Then `CC(C(=O)Nc1cc([N+](=O)[O-])ccc1Cl)N1CCN(c2ccccc2)CC1` (stereo not shown), with 12.3%; and `O=C(CN1C(=O)CSc2ccc(S(=O)(=O)N3CCOCC3)cc21)NCCCN1CCc2ccccc2C1`, with -66.3%; and `Br.NS(=O)(=O)c1ccc(Nc2nc(-c3ccccc3)cs2)cc1`, with -26%.
As for `O=S1(=O)N=C(N(Cc2cccs2)c2ccc(O)cc2)c2ccccc21`, the “hERG current change (%, negative = inhibition) at 10uM” value worked out at -39.1%.
The result for `CCN(CC)S(=O)(=O)c1ccc(C)c(NC(=O)CNCc2ccccc2OC)c1.O=C(O)C(=O)O` reads -37.7%; that for `COc1cc(OC)cc(-n2nnnc2SCC(=O)N2CCCC2)c1`, -30.2%.
Then `COc1ccc(N2CCN(c3cc(C)c4ccc(O)cc4n3)CC2)cc1`, with -24.4%; and `COc1ccc(N2CCN(Cc3nc(-c4ccccc4)no3)CC2)cc1`, with 8.23%; and `O=C1CC(=O)N(CCc2ccc(F)cc2)C(=O)N1`, with 9.33%.
In the case of `CCc1n[nH]c(=S)n1/N=C/c1ccc(NC(C)=O)cc1`, the “hERG current change (%, negative = inhibition) at 10uM” value was 13%.
The result for `O=C(NC1CC(=O)N(c2ccc3c(c2)OCCO3)C1)N1CCCCC1` (stereo not shown) reads 12.4%.
The result for `O=C(COc1ccc(Cl)cc1)Nc1ccc(NC(=O)c2ccco2)cc1` reads 13.4%.
As for `Cc1c(C)n(C)c2ccc(C(=O)NCCCN3CCN(c4ccc(F)cc4)CC3)cc12`, the “hERG current change (%, negative = inhibition) at 10uM” value was -66.6%.
Turning to `Cc1ccc(S(=O)(=O)N2CCCC2CNC(=O)c2ccccc2)cc1` (stereo not shown), the “hERG current change (%, negative = inhibition) at 10uM” value is -9.34%.
Then `Cc1ccc2nc(N(CCCN(C)C)C(=O)c3ccco3)sc2c1.Cl`, with -65.4%; and `O=[N+]([O-])c1ccc(N=NN(CCO)CCO)cc1`, with -75.3%.
Then `COc1ccc(C(=O)C2CCCN(C(=O)CCc3ccccn3)C2)c(C)c1` (stereo not shown), with -14.7%.
For `CC(C)C(=O)Nc1ccc2c(c1)nc(CCN1CCN(c3ccccn3)CC1)n2C`, the “hERG current change (%, negative = inhibition) at 10uM” value amounted to -18.2%.
The result for `O=C(O)CCCC(=O)Nc1ccc(N=Nc2ccccc2)cc1` reads 14.5%; that for `NNC(=O)Cn1c(COc2ccc(Cl)cc2)nc2ccccc21`, -9.34%.
The result for `CCn1ccnc1CN1CCCC(C(=O)c2ccc(SC)cc2)C1` (stereo not shown) reads -58.3%; that for `COc1ccc(/C=N/NC(=O)C(C)n2nnc3ccccc32)cc1OC` (stereo not shown), 2.4%.
Then `COC(=O)C1C(=O)N2CCCSC2=C(C#N)C1c1cccs1` (stereo not shown), with 1.49%; and `CCOC(=O)c1sc2ncn(C(CC)C(=O)OC)c(=O)c2c1C` (stereo not shown), with 9.35%; and `CCCCn1c(=O)c(C(=O)NCc2ccncc2)c(O)c2ccccc21`, with -44%.
For the compound `CCn1c(-c2ccco2)n[nH]c1=S`, the “hERG current change (%, negative = inhibition) at 10uM” value is listed as 12%.
As for `OCC1(CCOc2ccccc2)CCN(Cc2cccn2-c2ncccn2)CC1`, the “hERG current change (%, negative = inhibition) at 10uM” value is -82.2%.
The result for `CCOC(=O)c1oc2ccccc2c1CN1CCN(c2ccccc2)CC1.Cl` reads -26.6%; that for `CCCCCC(=O)Nc1ccc(N2CCN(CC)CC2)c(Cl)c1`, -71.5%; that for `CC(=O)N(CCC(Cc1ccccc1)c1ccco1)Cc1ccco1` (stereo not shown), -28.4%.
The result for `CCOc1ccc2nc(N3CCCC(C(=O)NCCCN4CCCCC4)C3)sc2c1` (stereo not shown) reads -64.8%.
The result for `O=C(CN1CCCCCC1)N/N=C/c1ccc(Cl)c(Cl)c1` reads -60%; that for `CCC(=O)Nc1c2c(nn1-c1ccc(OC)cc1)CS(=O)C2` (stereo not shown), 9.94%; that for `COc1cc(/C=C/C(=O)N2CCN(CC(O)COc3ccccc3)CC2)cc(OC)c1OC.Cl` (stereo not shown), -8.44%.
Turning to `CCCCCCCSc1nnc(-c2ccccc2N)c(=O)[nH]1`, the “hERG current change (%, negative = inhibition) at 10uM” value was 6.86%.
Then `COC(=O)C(C)Oc1ccc(Cl)c(CN2OCC(C)(C)C2=O)c1` (stereo not shown), with 5.26%.
The result for `CN(CC(=O)Nc1ccc(F)c(F)c1F)C(=O)c1ccc(=O)[nH]c1` reads 0.382%; that for `CC(Sc1nc2ccccc2c(=O)n1CC1CCCO1)C(=O)NC(C)c1ccccc1` (stereo not shown), -5.01%.
The result for `O=C(O)C(=O)O.c1ccc(CNC2=NCCCC2)cc1` reads 1.76%.
As for `CCOc1ccc(CNCCc2ccc3c(c2)OCO3)cc1`, the “hERG current change (%, negative = inhibition) at 10uM” value is recorded as -77.2%.
Then `Cc1nn(C)c(Cl)c1CN1CCCC(CO)(Cc2cccc(Cl)c2)C1` (stereo not shown), with -59.8%.
The result for `CC1CCCC(N2CCN(C(=O)c3ccc(F)cc3)CC2)C1` (stereo not shown) reads -44.1%.
The result for `CCc1nnc(NC(=O)CCS(=O)(=O)c2ccccc2)s1` reads 23.8%.
Regarding `O/N=C\c1ccccc1Oc1ccc(F)cc1`, the “hERG current change (%, negative = inhibition) at 10uM” value is reported as 12.8%.
The result for `O=C(Oc1c(-c2ccccc2)c(=O)n2c3c(cccc13)CC2)c1ccc(F)cc1` reads 10.4%; that for `COc1ccc(/C=C/C2=CCN(Cc3ccc(OC)cc3)CC2)cc1.Cl`, -72.3%.
Then `O=c1[nH]c(=O)n(Cc2ccc(F)cc2)c(O)c1C=NCCCn1ccnc1`, with 4.08%; and `COc1cc2c(cc1NC(=O)CSc1nnc(COc3ccc(Cl)cc3)n1C)oc1ccccc12`, with 6.05%.
For the compound `CCOc1ccc(N2C(=O)Nc3ccc(Br)cc3C2(O)C(=O)NC(C)C)cc1` (stereo not shown), the “hERG current change (%, negative = inhibition) at 10uM” value is reported as 8.92%.
Then `CCOC(=O)N1CCN(S(=O)(=O)c2ccc(C(=O)N(CCCN(C)C)c3nc4c(F)cc(F)cc4s3)cc2)CC1.Cl`, with -51.3%; and `O=C(c1cccs1)N1CCN(S(=O)(=O)c2ccccc2)CC1`, with -6.98%; and `Cc1ccc(NS(=O)(=O)c2ccc(-c3coc(C)n3)cc2)c(C)c1`, with 15.6%.
